Test results from PubChem BioAssay (Tox21).
Inconclusive results are not listed. Active and inactive are the calls of the source. Unless noted, the call rests on the fitted dose curve; in most records, active means well fitted curve in the direction sought with a large enough effect in the repeat runs; inconclusive means weak or mixed curves; inactive means no such curve, though single readings can be large; an effect the other way counts as inactive or inconclusive.

Experiments:
[1] = qHTS assay for small molecule agonists of the p53 signaling pathway (AID 651631; calls by dose curve; further: nearly all actives have a fitted effect of over 15% in size)
Method in brief: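 We treat p53RE-bla HCT-116 cells with compounds for 16 h at 37 °C, add LiveBLAzer B/G FRET substrate for 2 h at room temperature, and measure fluorescence intensity.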

[2] = qHTS assay for small molecules that induce genotoxicity in human embryonic kidney cells expressing luciferase-tagged ATAD5 (AID 651632); further: nearly all actives have a fitted effect of over 15% in size
Method in brief: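 Concentration-response screen for ATAD5 upregulation in HEK293T luciferase reporter cells; 16 hr treatment at 37C, then luminescence after 30 min with Amplite at room temperature.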

[3] = qHTS assay for small molecule agonists of the p53 signaling pathway - cell viability (AID 651633; calls by dose curve;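 further: p53RE-bla HCT reporter cells with a stable beta-lactamase p53 reporter; series mostly up to about 83 µM; nearly all actives have a fitted effect of over 30% in size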)
Method in brief: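 p53RE-bla cells were treated with compound for 16 hours at 37 C. Cytotoxicity was then measured as CellTiter-Glo luminescence after 30 min at room temperature.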

[4] = qHTS assay for small molecules that induce genotoxicity in human embryonic kidney cells expressing luciferase-tagged ATAD5 - cell viability (AID 651634; calls by dose curve; further: nearly all actives have a fitted effect of over 25% in size)
Method in brief: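 15.5 hr compound or vehicle exposure of HEK293T cells expressing luciferase-tagged ATAD5 at 37C; live-cell protease activity is read by fluorescence after 30 min of CellTiter-Fluor.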

[5] = qHTS assay for small molecule disruptors of the mitochondrial membrane potential - cell viability (AID 720634; calls by dose curve;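 further: human HepG2 liver cancer cells; series mostly up to about 83 µM; nearly all actives have a fitted effect of over 20% in size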)
Method in brief: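 In this qHTS format, HepG2 cells plated overnight were pinned with compound, incubated 1 hr, and assayed for ATP luminescence with CellTiter-Glo after m-MPI dye addition.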

[6] = qHTS assay for small molecule disruptors of the mitochondrial membrane potential (AID 720635)
Method in brief: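 HepG2 cells exposed to compound 1 hr at 37C, then Mito-MPS dye 30 min. Ratio read of aggregate (540/590 nm) versus monomer (490/535 nm) fluorescence.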

[7] = qHTS assay to test for compound auto fluorescence at 535 nm (green) in HepG2 cells (AID 720675)
[8] = qHTS assay to test for compound auto fluorescence at 460 nm (blue) in HEK293 cells (AID 720678)
Method in brief: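 Intrinsic compound fluorescence is recorded in live HEK293 cultures after overnight incubation at 37C, 5% CO2, using excitation 405 nm and emission 460 nm. Values are referenced to triamterene.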

[9] = qHTS assay to test for compound auto fluorescence at 590 nm (red) in HEK293 cells (AID 720679)
Method in brief: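 Red autofluorescence, HEK293 cells: 2,000 cells/well; attach 4-5 hr 37C; add 23 nL cpd or DMSO; incubate o/n 37C 5% CO2; read Ex540/Em590; Rose Bengal sodium reference.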

[10] = qHTS assay to test for compound auto fluorescence at 535 nm (green) in HEK293 cells (AID 720680)
[11] = qHTS assay to test for compound auto fluorescence at 460 nm (blue) in HEK293 cell free culture (AID 720681)
Method in brief: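 Compounds were added to cell-free DMEM with 10% FBS and fluorescence read directly. The blue channel used 405 nm excitation and 460 nm emission, with triamterene as the reference fluorophore.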

[12] = qHTS assay to test for compound auto fluorescence at 535 nm (green) in HEK293 cell free culture (AID 720682)
Method in brief: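 Green-channel intensity (Ex/Em 485/535 nm) was recorded from compound-treated wells containing only DMEM with 10% FBS. Fluorescein provided the equivalency standard.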

[13] = qHTS assay to test for compound auto fluorescence at 590 nm (red) in HEK293 cell free culture (AID 720683)
Method in brief: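 Cell-free wells of DMEM with 10% FBS received compound, and intrinsic fluorescence was read at excitation/emission 540/590 nm. Values expressed as equivalence to Rose Bengal sodium.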

[14] = qHTS assay to test for compound auto fluorescence at 590 nm (red) in HepG2 cell free culture (AID 720684)
Method in brief: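 Rose Bengal sodium served as the reference for red signal. Test compounds were dispensed into serum-containing MEM (10% FBS) without cells, and plates were read at 540/590 nm.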

[15] = qHTS assay to test for compound auto fluorescence at 460 nm (blue) in HepG2 cell free culture (AID 720685)
Method in brief: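 Cell-free plates of MEM plus 10% FBS received 23 nL compound or DMSO vehicle; blue-channel (405/460 nm) intensity scored against triamterene as reference fluorophore.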

[16] = qHTS assay to test for compound auto fluorescence at 535 nm (green) in HepG2 cell free culture (AID 720686)
[17] = qHTS assay to test for compound auto fluorescence at 460 nm (blue) in HepG2 cells (AID 720687)
Method in brief: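 HepG2 cells in MEM with 10% FBS, attached overnight at 37 C, were exposed to compound or DMSO for 1 hr at 37 C, 5% CO2. Blue fluorescence was read at 405/460 nm, with triamterene as reference fluorophore.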

[18] = biological target: Glucocorticoid receptor (Homo sapiens) (UniProt P04150); experiment: qHTS assay to identify small molecule agonists of the glucocorticoid receptor (GR) signaling pathway (AID 720691; active means well fitted activation curve with a large enough effect in the signal ratio in the repeat runs, not every such curve was filed as active; the % refers to the signal ratio)
Method in brief: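 Measures GR pathway activation through a GRE-beta-lactamase reporter stably integrated in HeLa cells, with 18 h compound treatment at 37 C and fluorescence detection using a FRET substrate.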

[19] = biological target: Glucocorticoid receptor (Homo sapiens) (UniProt P04150); experiment: qHTS assay to identify small molecule antagonists of the glucocorticoid receptor (GR) signaling pathway (AID 720692; active means well fitted inhibition curve with a large enough effect in the signal ratio in the repeat runs, not every such curve was filed as active; the % refers to the signal ratio)
Method in brief: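 Tox21 10K library screened in concentration-response for blockade of dexamethasone (5 nM final)-induced GRE-bla reporter activity in HeLa cells; 18 h treatment, fluorescence read.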

[20] = qHTS assay to test for compound auto fluorescence at 590 nm (red) in HepG2 cells (AID 720674)
Method in brief: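 HepG2 cells, 2,000 per well in MEM with 10% FBS, attached overnight at 37 C, then got 23 nL compound or DMSO. After 1 hr at 37 C, 5% CO2, red fluorescence was read at 540/590 nm against Rose Bengal sodium as reference.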
On the % scale 0 is the no-effect control and ±100 the full control effect.

Sequence of Glucocorticoid receptor (Homo sapiens) (P04150 whole entry, looked up): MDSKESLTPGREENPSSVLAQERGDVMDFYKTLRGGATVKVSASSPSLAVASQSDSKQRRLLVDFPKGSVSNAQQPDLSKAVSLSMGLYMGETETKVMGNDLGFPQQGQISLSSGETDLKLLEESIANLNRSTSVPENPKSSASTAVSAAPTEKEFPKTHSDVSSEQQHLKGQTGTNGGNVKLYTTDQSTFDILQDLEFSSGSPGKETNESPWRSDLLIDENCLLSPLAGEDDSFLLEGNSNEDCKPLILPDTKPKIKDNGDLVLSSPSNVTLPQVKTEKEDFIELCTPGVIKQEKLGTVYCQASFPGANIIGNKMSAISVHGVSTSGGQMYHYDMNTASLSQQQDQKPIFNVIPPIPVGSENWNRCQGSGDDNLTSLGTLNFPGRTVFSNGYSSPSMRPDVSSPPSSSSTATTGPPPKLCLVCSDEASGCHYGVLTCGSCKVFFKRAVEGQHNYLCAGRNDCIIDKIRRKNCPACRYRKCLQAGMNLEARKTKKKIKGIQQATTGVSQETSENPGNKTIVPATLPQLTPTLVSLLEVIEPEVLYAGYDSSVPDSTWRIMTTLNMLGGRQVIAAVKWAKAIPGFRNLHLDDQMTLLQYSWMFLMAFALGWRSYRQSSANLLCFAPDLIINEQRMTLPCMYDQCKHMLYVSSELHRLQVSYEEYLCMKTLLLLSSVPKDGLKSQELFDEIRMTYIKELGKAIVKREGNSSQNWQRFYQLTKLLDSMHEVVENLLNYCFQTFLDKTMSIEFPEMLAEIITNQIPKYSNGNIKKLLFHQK

COC(=O)c1ccccc1C(=O)c1ccc(OCCN2CCCCC2)cc1
inactive: outcome [1] | Potency [2] | outcome [3] | Potency [4] | outcome [5] | Potency [6] | outcome [7] | outcome [8] | outcome [9] | outcome [10] | outcome [11] | outcome [12] | outcome [13] | outcome [14] | outcome [15] | outcome [16] | outcome [17]

O=C(O)Cc1cn(-c2ccccc2)nc1-c1ccc(Cl)cc1
inactive: outcome [1] | Potency [2] | outcome [3] | Potency [4] | outcome [5] | Potency [6] | outcome [7] | outcome [8] | outcome [9] | outcome [10] | outcome [11] | outcome [12] | outcome [13] | outcome [14] | outcome [15] | outcome [16] | outcome [17] | Potency [18] | outcome [19]

CCCCCOC(=O)CCC
inactive: outcome [1] | Potency [2] | outcome [3] | Potency [4] | outcome [5] | outcome [20] | outcome [7] | outcome [8] | outcome [9] | outcome [10] | outcome [11] | outcome [12] | outcome [15] | outcome [16] | outcome [17]

C[C@H](N)[C@H](O)c1cccc(O)c1
inactive: outcome [1] | Potency [2] | outcome [3] | Potency [4] | outcome [5] | fluorescence, relative to Rose Bengal [20] 0.285% [at 18.6 µM] | fluorescence, % of fluorescein control [7] 0.0051% [at 18.6 µM] | fluorescence, % of triamterene [8] 2.14% [at 18.6 µM] | fluorescence, % of fluorescent control [9] -0.0013% [at 18.6 µM] | fluorescence, % of fluorescein [10] 0.0113% [at 18.6 µM] | fluorescence, % of fluorescent control [11] 2.08% [at 18.6 µM] | activity change [12] 0.048% [at 18.6 µM] | fluorescence, % of Rose Bengal [14] -0.249% [at 18.6 µM] | fluorescence, % of fluorescent control [15] 1.92% [at 18.6 µM] | fluorescence, % of fluorescein control [16] 0.027% [at 18.6 µM] | fluorescence, % of fluorescent control [17] 1.56% [at 18.6 µM] | Potency [18] | outcome [19]

COCCOCCOCCOCCO
inactive: outcome [1] | Potency [2] | outcome [3] | Potency [4] | outcome [5] | outcome [20] | outcome [7] | outcome [9] | outcome [10] | outcome [11] | outcome [12] | outcome [13] | outcome [15] | outcome [16] | outcome [17]

Cc1ccccc1OCC(O)CO (configuration not stated)
inactive: outcome [1] | Potency [2] | Potency [4] | outcome [5] | Potency [6] | outcome [20] | outcome [7] | outcome [8] | outcome [10] | outcome [11] | outcome [12] | outcome [13] | outcome [14] | outcome [15] | outcome [16] | outcome [17] | Potency [18] | outcome [19]

CC(C)(C)c1n[nH]c(=S)n(N)c1=O
inactive: outcome [1] | Potency [2] | Potency [4] | outcome [5] | Potency [6] | outcome [7] | outcome [8] | outcome [9] | outcome [10] | outcome [11] | outcome [12] | outcome [13] | outcome [14] | outcome [15] | outcome [16] | outcome [17] | Potency [18] | outcome [19]

CCCC(=O)C(C)=O
inactive: outcome [1] | Potency [2] | outcome [3] | Potency [4] | outcome [5] | outcome [7] | outcome [8] | outcome [10] | outcome [11] | outcome [12] | outcome [13] | outcome [15] | outcome [16] | outcome [17] | Potency [18] | outcome [19]

COc1cc(C(=S)N2CCOCC2)cc(OC)c1OC
inactive: outcome [1] | Potency [2] | Potency [4] | outcome [5] | Potency [6] | outcome [20] | outcome [7] | outcome [8] | outcome [9] | outcome [10] | outcome [11] | outcome [12] | outcome [13] | outcome [14] | outcome [15] | outcome [16] | outcome [17] | Potency [18] | outcome [19]

C=C(C)C(=O)OCCN(CC)CC
inactive: outcome [1] | Potency [2] | Potency [4] | outcome [5] | Potency [6] | outcome [20] | outcome [7] | outcome [8] | outcome [9] | outcome [10] | outcome [11] | outcome [12] | outcome [13] | outcome [14] | outcome [15] | outcome [16] | outcome [17] | Potency [18]

O=C(OCc1ccccc1)C(=O)OCc1ccccc1
inactive: outcome [1] | Potency [2] | Potency [4] | outcome [5] | Potency [6] | outcome [7] | outcome [8] | outcome [9] | outcome [10] | outcome [11] | outcome [12] | outcome [13] | outcome [14] | outcome [15] | outcome [16] | outcome [17] | Potency [18]

CCO[Si](CCCS)(OCC)OCC
inactive: outcome [1] | Potency [2] | outcome [3] | Potency [4] | outcome [5] | outcome [20] | outcome [7] | outcome [8] | outcome [10] | outcome [11] | outcome [12] | outcome [13] | outcome [15] | outcome [16] | outcome [17] | Potency [18] | outcome [19]

Cc1ccccc1N=O
inactive: outcome [1] | Potency [2] | outcome [3] | Potency [4] | outcome [5] | outcome [20] | outcome [7] | outcome [9] | outcome [10] | outcome [11] | outcome [12] | outcome [13] | outcome [14] | outcome [15] | outcome [16] | outcome [17] | Potency [18] | outcome [19]

CC(=O)Nc1ccc(S(=O)(=O)Nc2ccc([N+](=O)[O-])cc2)cc1
inactive: outcome [1] | Potency [2] | outcome [3] | outcome [5] | outcome [7] | outcome [8] | outcome [9] | outcome [10] | outcome [11] | outcome [12] | outcome [13] | outcome [15] | outcome [16] | outcome [17] | Potency [18] | outcome [19]

COc1ccc(-c2cc(=O)c3c(O)cc(O[C@@H]4O[C@H](CO[C@@H]5O[C@@H](C)[C@H](O)[C@@H](O)[C@H]5O)[C@@H](O)[C@H](O)[C@H]4O)cc3o2)cc1O
inactive: outcome [1] | Potency [2] | outcome [3] | Potency [4] | outcome [20] | outcome [7] | outcome [8] | outcome [9] | outcome [10] | outcome [11] | outcome [12] | outcome [13] | outcome [14] | outcome [15] | outcome [16] | outcome [17] | Potency [18] | outcome [19]

CC(C)(C)NC(N)=O
inactive: outcome [1] | Potency [2] | outcome [3] | Potency [4] | outcome [20] | outcome [7] | outcome [8] | outcome [9] | outcome [10] | outcome [11] | outcome [12] | outcome [13] | outcome [14] | outcome [15] | outcome [16] | outcome [17] | Potency [18] | outcome [19]
